In PubChem BioAssay (Tox21):
Values joined by “and” are separate entries in the source; they are usually repeats but may differ in a detail not shown here. Equal entries are not always repeated. Unmarked numbers belong to inactive results. Results filed as inconclusive are left out. A call without a number means that no potency is given here. Active and inactive are the calls of the source. Unless noted, the call rests on the fitted dose curve; in most records, active means well fitted curve in the direction sought with a large enough effect in the repeat runs; inconclusive means weak or mixed curves; inactive means no such curve, though single readings can be large; an effect the other way counts as inactive or inconclusive.

Key:
[1] = qHTS assay for small molecule agonists of the p53 signaling pathway (AID 651631; calls by dose curve; further: nearly all actives have a fitted effect of over 15% in size; further: potency means the concentration at half of the fitted maximal effect)
How it was run: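 Stably transfected HCT-116 cells (beta-lactamase behind p53 response elements) get compounds after a 5 h settling period; 16 h later at 37 °C, FRET substrate is loaded and fluorescence read after 2 h.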

[2] = qHTS assay for small molecules that induce genotoxicity in human embryonic kidney cells expressing luciferase-tagged ATAD5 (AID 651632); further: nearly all actives have a fitted effect of over 15% in size
How it was run: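 HEK293T cells carrying luciferase-tagged ATAD5 were given compound or DMSO vehicle and incubated 16 hr at 37C, 5% CO2. Luciferase activity was read after 30 min at room temperature with Amplite; a rise signals genotoxic stress.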

[3] = qHTS assay for small molecules that induce genotoxicity in human embryonic kidney cells expressing luciferase-tagged ATAD5 - cell viability (AID 651634; calls by dose curve; further: nearly all actives have a fitted effect of over 25% in size; further: potency means the concentration at half of the fitted maximal effect)
How it was run: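 HEK293T cells carrying luciferase-tagged ATAD5, 2,000 cells/well, exposed to compound for 15.5 hr at 37C. Viability read as live-cell protease activity by CellTiter-Fluor fluorescence after 30 min at 37C.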

[4] = qHTS assay for small molecule disruptors of the mitochondrial membrane potential - cell viability (AID 720634; calls by dose curve; further: nearly all actives have a fitted effect of over 20% in size; further: potency means the concentration at half of the fitted maximal effect)
How it was run: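 HepG2 cells, 2,000 per well, attached overnight, then treated 1 hr at 37 C, 5% CO2. Viability read as ATP by CellTiter-Glo luminescence after 30 min at room temperature. Read in the same wells as the m-MPI membrane-potential dye assay.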

[5] = qHTS assay for small molecule disruptors of the mitochondrial membrane potential (AID 720635); further: potency means the concentration at half of the fitted maximal effect
How it was run: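 HepG2 cells (2,000/well) attached overnight at 37C, then took compound for 1 hr at 37C, 5% CO2. Mito-MPS dye was added for 30 min; fluorescence was read at 490/535 nm (monomers) and 540/590 nm (aggregates).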

[6] = qHTS assay to test for compound auto fluorescence at 590 nm (red) in HepG2 cells (AID 720674)
How it was run: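 Compound auto-fluorescence is scored relative to Rose Bengal sodium, measured at 540/590 nm in live HepG2 cultures after 1 hr compound contact (37 C, 5% CO2).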

[7] = qHTS assay to test for compound auto fluorescence at 535 nm (green) in HepG2 cells (AID 720675); further: potency means the concentration at half of the fitted maximal effect
[8] = qHTS assay to test for compound auto fluorescence at 460 nm (blue) in HEK293 cells (AID 720678)
How it was run: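 Cells were seeded and left to adhere for 4-5 hr at 37C. Compounds were then pin-transferred. After an overnight incubation at 37C under 5% CO2, intrinsic fluorescence at 405/460 nm was measured and referenced to triamterene.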

[9] = qHTS assay to test for compound auto fluorescence at 535 nm (green) in HEK293 cells (AID 720680)
[10] = qHTS assay to test for compound auto fluorescence at 460 nm (blue) in HEK293 cell free culture (AID 720681)
How it was run: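 Test compounds were pinned into cell-free culture medium (DMEM with 10% FBS) and fluorescence was read directly at Ex/Em 405/460 nm. Signals were expressed as fluorescence equivalents of triamterene, with DMSO vehicle as control.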

[11] = qHTS assay to test for compound auto fluorescence at 535 nm (green) in HEK293 cell free culture (AID 720682)
How it was run: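 Using fluorescein as calibrant, autofluorescence was quantified at 485/535 nm in cell-free DMEM containing 10% FBS after pintool addition of compound or vehicle.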

[12] = qHTS assay to test for compound auto fluorescence at 590 nm (red) in HEK293 cell free culture (AID 720683)
How it was run: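 Tox21 10K library compounds were pinned into cell-free DMEM with 10% FBS and fluorescence was read at excitation 540 nm. Activity is expressed as Rose Bengal sodium equivalency.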

[13] = qHTS assay to test for compound auto fluorescence at 590 nm (red) in HepG2 cell free culture (AID 720684)
How it was run: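 Red fluorescence (540 nm excitation, 590 nm emission) was measured after compound transfer into cell-free MEM supplemented with 10% FBS. Values are equivalencies against Rose Bengal sodium.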

[14] = qHTS assay to test for compound auto fluorescence at 460 nm (blue) in HepG2 cell free culture (AID 720685)
How it was run: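 Compound (23 nL) or DMSO pinned into cell-free MEM with 10% FBS; blue fluorescence read at 405/460 nm excitation/emission, expressed as auto-fluorescence equivalency to triamterene.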

[15] = qHTS assay to test for compound auto fluorescence at 535 nm (green) in HepG2 cell free culture (AID 720686); further: potency means the concentration at half of the fitted maximal effect
[16] = qHTS assay to test for compound auto fluorescence at 460 nm (blue) in HepG2 cells (AID 720687)
How it was run: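 Cells (2,000/well in MEM with 10% FBS) attached overnight at 37 C, then were exposed to compound or DMSO for 1 hr at 37 C, 5% CO2. Fluorescence read at Ex/Em 405/460 nm, expressed as triamterene-equivalent signal.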

[17] = molecular target: Glucocorticoid receptor (Homo sapiens) (UniProt P04150); test: qHTS assay to identify small molecule agonists of the glucocorticoid receptor (GR) signaling pathway (AID 720691; active means well fitted activation curve with a large enough effect in the signal ratio in the repeat runs, not every such curve was filed as active; the % refers to the signal ratio); settings: GR-bla HeLa, beta-lactamase reporter ratio, 18 h; activation: at 62.4 µM (top of the series)
How it was run: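 GR-bla HeLa cells carrying a GRE-driven beta-lactamase reporter, exposed to compounds for 18 h at 37 C. Reporter activation read as fluorescence after 2 h with LiveBLAzer B/G FRET substrate at room temperature.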

[18] = molecular target: Glucocorticoid receptor (Homo sapiens) (UniProt P04150); test: qHTS assay to identify small molecule antagonists of the glucocorticoid receptor (GR) signaling pathway (AID 720692; active means well fitted inhibition curve with a large enough effect in the signal ratio in the repeat runs, not every such curve was filed as active; the % refers to the signal ratio; further: potency means the concentration at half of the fitted maximal effect)
How it was run: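 GR-bla HeLa cells carrying a GRE-driven beta-lactamase reporter received compound after 4 h plating, then dexamethasone (5 nM final). After 18 h at 37C, the FRET substrate was loaded for 2 h at room temperature and fluorescence read.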

[19] = qHTS assay for small molecule agonists of the p53 signaling pathway - cell viability (AID 651633; calls by dose curve; further: nearly all actives have a fitted effect of over 30% in size; further: potency means the concentration at half of the fitted maximal effect)
How it was run: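 p53RE-bla cells, seeded at 4,000 per well and rested 5 h at 37 C/5% CO2, received compounds in DMSO for 16 h at 37 C. CellTiter-Glo was then added, and luminescence was read after 30 min at room temperature to gauge cytotoxicity.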

[20] = qHTS assay to test for compound auto fluorescence at 590 nm (red) in HEK293 cells (AID 720679)
How it was run: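 Each well held 2,000 HEK293 cells in medium containing 10% dialyzed FBS. Following 4-5 hr attachment at 37C, 23 nL test compound or DMSO was added; plates sat overnight, and red fluorescence (540/590nm) was recorded.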
Tags describe the fitted curve by direction and shape or compound fluorescence and quenching.

Sequence of Glucocorticoid receptor (Homo sapiens) (P04150 whole entry, looked up): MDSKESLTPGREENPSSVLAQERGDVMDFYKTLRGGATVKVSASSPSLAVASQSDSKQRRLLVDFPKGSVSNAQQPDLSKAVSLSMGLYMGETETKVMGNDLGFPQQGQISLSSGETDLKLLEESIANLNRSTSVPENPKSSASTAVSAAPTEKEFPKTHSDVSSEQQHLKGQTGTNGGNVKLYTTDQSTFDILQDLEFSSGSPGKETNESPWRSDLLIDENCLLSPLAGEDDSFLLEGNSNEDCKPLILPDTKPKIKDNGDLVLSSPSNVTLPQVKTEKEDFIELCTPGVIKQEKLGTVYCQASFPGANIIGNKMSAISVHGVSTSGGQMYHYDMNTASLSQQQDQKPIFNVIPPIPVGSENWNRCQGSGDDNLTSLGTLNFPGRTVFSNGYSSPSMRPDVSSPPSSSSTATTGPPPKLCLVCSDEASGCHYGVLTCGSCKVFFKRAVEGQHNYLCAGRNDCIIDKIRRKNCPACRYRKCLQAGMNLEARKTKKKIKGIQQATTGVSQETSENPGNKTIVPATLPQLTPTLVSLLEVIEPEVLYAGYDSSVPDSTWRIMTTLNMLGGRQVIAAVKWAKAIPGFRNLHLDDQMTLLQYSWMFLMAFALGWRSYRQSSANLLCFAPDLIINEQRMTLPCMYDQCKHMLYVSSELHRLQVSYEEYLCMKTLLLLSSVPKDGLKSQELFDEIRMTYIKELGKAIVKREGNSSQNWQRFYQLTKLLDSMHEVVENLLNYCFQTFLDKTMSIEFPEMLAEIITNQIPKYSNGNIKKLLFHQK

Compound: COCCC#N
- Potency [1]: inactive
- Potency [2]: inactive
- Potency [3]: inactive
- Potency [4]: inactive
- Potency [5]: inactive
- outcome [6]: inactive
- Potency [7]: inactive
- Potency [8]: inactive
- outcome [9]: inactive
- Potency [10]: inactive
- outcome [11]: inactive
- outcome [12]: inactive
- outcome [13]: inactive
- Potency [14]: inactive
- Potency [15]: inactive
- Potency [16]: inactive
- Potency [17]: inactive
- Potency [18]: inactive

Compound: [Cl][Hg][c]1ccccc1
- Potency [1]: 6.11 µM (active)
- Potency [2]: inactive
- Potency [19]: 1.93 µM (active)
- Potency [3]: 19.3 µM (active)
- Potency [5]: 6.11 µM (active)
- outcome [6]: inactive
- Potency [7]: inactive
- Potency [8]: inactive
- outcome [9]: inactive
- Potency [10]: inactive
- outcome [11]: inactive
- outcome [12]: inactive
- outcome [13]: inactive
- Potency [14]: inactive
- Potency [16]: inactive

Compound: O=C1C(Cl)=C(Cl)C(=O)C(Cl)=C1Cl
- Potency [1]: 30.5 µM (active) and 6.11 µM (active)
- Potency [2]: inactive
- Potency [3]: inactive
- Potency [4]: 30.5 µM (active) and 27.3 µM (active)
- Potency [5]: 8.6 µM (active) and 8.63 µM (active)
- outcome [6]: inactive
- Potency [8]: inactive
- outcome [20]: inactive
- outcome [9]: inactive
- Potency [10]: inactive
- outcome [11]: inactive
- outcome [12]: inactive
- outcome [13]: inactive
- Potency [14]: inactive
- Potency [15]: inactive
- Potency [16]: inactive
- Potency [17]: inactive
- Potency [18]: 30.9 µM (active)

Compound: CCC[CH2][Sn]([CH2]CCC)([CH2]CCC)[O][Sn]([CH2]CCC)([CH2]CCC)[CH2]CCC
- activation [2]: -11.2% [at 8.08 µM]
- Potency [19]: 0.533 µM (active)
- Potency [3]: 0.377 µM (active)
- Potency [4]: 1.68 µM (active)
- Potency [5]: 0.0752 µM (active)
- fluorescence, relative to Rose Bengal [6]: -0.33% [at 3.72 µM]
- fluorescence, % of fluorescein control [7]: -0.0029% [at 3.72 µM]
- fluorescence, % of triamterene [8]: -0.1% [at 3.72 µM]
- fluorescence, % of fluorescent control [20]: -0.182% [at 3.72 µM]
- fluorescence, % of fluorescein [9]: 0.0128% [at 3.72 µM]
- fluorescence, % of fluorescent control [10]: -0.0236% [at 3.72 µM]
- activity change [11]: 0.0175% [at 3.72 µM]
- fluorescence, % of fluorescent control [12]: 0.113% [at 3.72 µM]
- fluorescence, % of Rose Bengal [13]: 0.0071% [at 3.72 µM]
- fluorescence, % of fluorescent control [14]: -0.0005% [at 3.72 µM]
- fluorescence, % of fluorescein control [15]: -0.0002% [at 3.72 µM]
- fluorescence, % of fluorescent control [16]: 0.0007% [at 3.72 µM]

Compound: Cc1c([N+](=O)[O-])c(C)c([N+](=O)[O-])c(C(C)(C)C)c1[N+](=O)[O-]
- Potency [2]: inactive
- Potency [19]: inactive
- Potency [3]: inactive
- Potency [4]: inactive
- Potency [5]: 15.4 µM (active)
- outcome [6]: inactive
- Potency [7]: inactive
- Potency [8]: inactive
- outcome [20]: inactive
- outcome [9]: inactive
- Potency [10]: inactive
- outcome [11]: inactive
- outcome [12]: inactive
- outcome [13]: inactive
- Potency [14]: inactive
- Potency [15]: inactive
- Potency [16]: inactive
- Potency [17]: inactive
- Potency [18]: inactive

Compound: Nc1nc(N)c(N)c(N)n1
- Potency [2]: inactive
- Potency [19]: inactive
- Potency [3]: inactive
- Potency [4]: inactive
- Potency [5]: 8.68 µM (active)
- outcome [6]: inactive
- Potency [7]: 31.6 µM (active)
- outcome [20]: inactive
- outcome [12]: inactive
- outcome [13]: inactive
- Potency [15]: 28.2 µM [fluorescent] (active)

Compound: ClC1=C(Cl)[C@]2(Cl)[C@H]3[C@H]([C@@H]4C=C[C@H]3C4)[C@@]1(Cl)C2(Cl)Cl
- Potency [2]: inactive
- Potency [19]: 30.6 µM (active) and 61.1 µM (active)
- Potency [3]: inactive
- Potency [4]: inactive
- Potency [5]: 30.6 µM (active) and 17.2 µM (active)
- outcome [6]: inactive
- Potency [7]: inactive
- Potency [8]: inactive
- outcome [20]: inactive
- Potency [10]: inactive
- outcome [11]: inactive
- outcome [12]: inactive
- outcome [13]: inactive
- Potency [14]: inactive
- Potency [15]: inactive
- Potency [16]: inactive

Compound: COc1cnc(OC)n2nc(NS(=O)(=O)c3c(OCC(F)F)cccc3C(F)(F)F)nc12
- Potency [2]: inactive
- Potency [19]: inactive
- Potency [3]: inactive
- Potency [4]: inactive
- Potency [5]: inactive
- outcome [6]: inactive
- Potency [7]: inactive
- Potency [8]: inactive
- outcome [20]: inactive
- outcome [9]: inactive
- Potency [10]: inactive
- outcome [11]: inactive
- outcome [12]: inactive
- outcome [13]: inactive
- Potency [14]: inactive
- Potency [16]: inactive
- Potency [17]: inactive
- Potency [18]: inactive

Compound: O=S(=O)(O)F
- Potency [2]: inactive
- Potency [19]: inactive
- Potency [3]: inactive
- Potency [4]: inactive
- Potency [5]: inactive
- outcome [6]: inactive
- Potency [7]: inactive
- Potency [8]: inactive
- outcome [20]: inactive
- Potency [10]: inactive
- outcome [11]: inactive
- outcome [12]: inactive
- outcome [13]: inactive
- Potency [14]: inactive
- Potency [15]: inactive
- Potency [16]: inactive

Compound: COP(=S)(OC)Oc1nc(Cl)c(Cl)cc1Cl
- Potency [2]: inactive
- Potency [19]: inactive
- Potency [3]: inactive
- Potency [4]: inactive
- Potency [5]: 48.5 µM (active)
- outcome [6]: inactive
- Potency [7]: inactive
- Potency [8]: inactive
- outcome [9]: inactive
- Potency [10]: inactive
- outcome [11]: inactive
- outcome [12]: inactive
- outcome [13]: inactive
- Potency [14]: inactive
- Potency [15]: inactive
- Potency [16]: inactive
- Potency [17]: inactive
- Potency [18]: inactive

Compound: CCN(CC)CCc1c[nH]c2ccccc12
- Potency [2]: inactive
- Potency [19]: inactive
- Potency [3]: inactive
- Potency [4]: inactive
- Potency [5]: inactive
- outcome [6]: inactive
- Potency [7]: inactive
- Potency [8]: inactive
- outcome [20]: inactive
- outcome [9]: inactive
- Potency [10]: inactive
- outcome [11]: inactive
- outcome [12]: inactive
- outcome [13]: inactive
- Potency [14]: inactive
- Potency [15]: inactive
- Potency [16]: inactive
- Potency [17]: inactive
- Potency [18]: inactive

Compound: Clc1ccc(C(c2ccc(Cl)cc2)C(Cl)Cl)cc1
- Potency [2]: inactive
- Potency [19]: 62.1 µM (active) and 61.1 µM (active)
- Potency [3]: inactive
- Potency [4]: inactive
- Potency [5]: 9.85 µM (active) and 9.69 µM (active)
- outcome [6]: inactive
- Potency [7]: inactive
- Potency [8]: inactive
- outcome [9]: inactive
- Potency [10]: inactive
- outcome [11]: inactive
- outcome [12]: inactive
- outcome [13]: inactive
- Potency [14]: inactive
- Potency [15]: inactive
- Potency [16]: inactive
- Potency [17]: inactive
- Potency [18]: 24.9 µM (active)
